In PubChem BioAssay (NCI) one finds growth data, which are given here for 8 compounds.

This is part of a sample that, as a whole, favours compounds with a hit. Of some 83,000 tested, about 20% had one in any assay.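 Plates (96-well) were seeded with cells, treated with compound at one concentration, and incubated for 48 hours before percent growth was determined.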 Values without a mark were called inactive. The source made the active and inactive calls. The calls were made as follows: active = growth percent below 10; inactive = the rest.

Some test systems named below: SR leukemia; RPMI-8226 leukemia; OVCAR-8 ovarian; OVCAR-5 ovarian; OVCAR-4 ovarian; SK-OV-3 ovarian; IGROV1 ovarian; OVCAR-3 ovarian; HS 578T breast; NCI/ADR-RES ovarian; BT-549 breast; MDA-MB-435 melanoma; SW-620 colon; MCF7 breast; HCT-116 colon; HCC-2998 colon; KM12 colon; T-47D breast.
Holding throughout (test): NCI-60 one-dose screen, 48 h (100 = growth as untreated, 0 = no growth, -100 = all killed)
Holding throughout (settings): 10 µM unless noted

`N#Cc1cnc2ccc(-c3cnc4[nH]ncc4c3)cc2c1N1CCc2cc(F)c(Cl)cc21`: the growth in the assay with SR leukemia is 8.41% (active); with RPMI-8226 leukemia, -1.79% (active); with OVCAR-8 ovarian, 19.2%; in the assay with OVCAR-5 ovarian, 19.5%; with OVCAR-4 ovarian it was 15.3%; with SK-OV-3 ovarian, 4.24% (active). The growth in the assay on IGROV1 ovarian was -31% (active); with OVCAR-3 ovarian it was -5.18% (active); with HS 578T breast, -42% (active); in the assay on NCI/ADR-RES ovarian it was 8.51% (active); with BT-549 breast, 20.1%; in the assay on MDA-MB-435 melanoma, -10.2% (active). Besides, the growth with SW-620 colon is 17.9%; in the assay with MCF7 breast it was -2.16% (active); in the assay on HCT-116 colon it was 8.48% (active); in the assay with HCC-2998 colon, -11.8% (active); with KM12 colon, 14%.
As for `O=S(=O)(NCCCNc1nccc(-n2cnc3ccccc32)n1)c1ccc(C(F)(F)F)cc1`, the growth was 75.4% in the assay with SR leukemia; 69.7% in the assay with RPMI-8226 leukemia; 82.5% in the assay with OVCAR-8 ovarian; 96.3% in the assay with OVCAR-5 ovarian; 66.7% with OVCAR-4 ovarian; 92.5% with SK-OV-3 ovarian. Besides, the growth in the assay with IGROV1 ovarian is 98.1%; in the assay with OVCAR-3 ovarian, 96.8%; with HS 578T breast it was 78.3%; in the assay with NCI/ADR-RES ovarian, 81.1%; in the assay with BT-549 breast, 88.2%; in the assay on MDA-MB-435 melanoma it was 93.4%. Moreover, the growth with SW-620 colon is 106%; in the assay on MCF7 breast, 83.4%; in the assay on HCT-116 colon it was 75.9%; with HCC-2998 colon, 112%; with KM12 colon it was 79.8%.
Regarding `COc1ccc(CCN2C(=O)CSC2=S)cc1`, the growth in the assay with SR leukemia is 65.8%; in the assay on RPMI-8226 leukemia, 33.3%; in the assay with OVCAR-8 ovarian, 102%; in the assay with OVCAR-5 ovarian, 95.7%; in the assay with OVCAR-4 ovarian, 92.8%; with SK-OV-3 ovarian it was 111%. Further, the growth in the assay on IGROV1 ovarian is 109%; with HS 578T breast, 99.4%; in the assay on NCI/ADR-RES ovarian, 98.4%; in the assay with T-47D breast, 50.7%; in the assay on BT-549 breast, 112%; with MDA-MB-435 melanoma it was 77.6%. The growth is 61.3% in the assay with SW-620 colon; 24.2% with MCF7 breast; 84.6% in the assay on HCT-116 colon; 110% with HCC-2998 colon; 6.12% (active) with KM12 colon.
As to `C=C(C)[C@@H]1CC[C@]2(COP(=O)(OCC)OCC)CC[C@]3(C)[C@H](CC[C@@H]4[C@@]5(C)CCCNC(C)(C)[C@@H]5CC[C@]43C)[C@@H]12`, the growth was -51.4% (active) in the assay with SR leukemia; -46.6% (active) in the assay on RPMI-8226 leukemia; 55.4% in the assay with OVCAR-8 ovarian; 58.6% in the assay on OVCAR-5 ovarian; 23.5% in the assay with OVCAR-4 ovarian; 103% in the assay with SK-OV-3 ovarian. In addition, the growth is 6.74% (active) with IGROV1 ovarian; 54% with OVCAR-3 ovarian; 52.9% in the assay on HS 578T breast; 27.6% in the assay with NCI/ADR-RES ovarian; 36.5% in the assay on MDA-MB-435 melanoma; 15.3% in the assay with SW-620 colon. Besides, the growth in the assay with MCF7 breast was 13.8%; in the assay on HCT-116 colon, -68.8% (active); in the assay on HCC-2998 colon, -27.4% (active); in the assay on KM12 colon, 55.7%.
Take `Cc1ccc(S(=O)(=O)NCCNc2nc(Nc3ccc(N4CCN(C)CC4)cc3)nc3ccsc23)cc1`: the growth with SR leukemia was 18.1%; in the assay on RPMI-8226 leukemia, 84.2%; in the assay on OVCAR-8 ovarian, 104%; with OVCAR-5 ovarian, 113%; with OVCAR-4 ovarian, 95.1%; in the assay on SK-OV-3 ovarian, 129%. Further, the growth is 108% with IGROV1 ovarian; 89% in the assay on HS 578T breast; 100% in the assay with NCI/ADR-RES ovarian; 102% in the assay on T-47D breast; 114% with BT-549 breast; 109% in the assay with MDA-MB-435 melanoma. Besides, the growth with SW-620 colon was 103%; in the assay with MCF7 breast, 87.4%; with HCT-116 colon it was 69.7%; with HCC-2998 colon it was 104%; with KM12 colon, 100%.
On to `c1cc(-c2nc3ccc4[nH]ncc4c3c3c2CCCC3)[nH]n1`, for which the growth was 7.95% (active) in the assay with SR leukemia; 55.1% in the assay with RPMI-8226 leukemia; 70.2% in the assay with OVCAR-8 ovarian; 89% in the assay on OVCAR-5 ovarian; 89.6% in the assay with OVCAR-4 ovarian; 9.7% (active) in the assay with SK-OV-3 ovarian. Also, the growth in the assay on IGROV1 ovarian was 44.5%; in the assay on HS 578T breast, 41.3%; with NCI/ADR-RES ovarian, 78.8%; with T-47D breast, 73.8%; in the assay with BT-549 breast it was 31.2%; in the assay on MDA-MB-435 melanoma it was 10.5%. Besides, the growth is 25% with SW-620 colon; 40% in the assay on MCF7 breast; 25.6% in the assay on HCT-116 colon; 78.9% in the assay on HCC-2998 colon; 24% in the assay on KM12 colon.
For `O=C(CSc1nc2ccccc2c(=O)n1-c1ccccc1)Nc1ccc(-c2nc3ccc([N+](=O)[O-])cc3[nH]2)cc1`, the growth in the assay with SR leukemia is 20.9%; in the assay with RPMI-8226 leukemia it was 67.2%; in the assay on OVCAR-8 ovarian, 75.5%; in the assay with OVCAR-5 ovarian, 86.1%; with OVCAR-4 ovarian it was 88.6%; in the assay with SK-OV-3 ovarian, 106%. Besides, the growth is 57.9% in the assay with IGROV1 ovarian; 63.6% in the assay on OVCAR-3 ovarian; 77.1% in the assay on HS 578T breast; 75.3% in the assay with NCI/ADR-RES ovarian; 80% in the assay on BT-549 breast; 80.1% in the assay with MDA-MB-435 melanoma. The growth was 43.7% in the assay on SW-620 colon; 40.6% in the assay on MCF7 breast; 67.4% in the assay with HCT-116 colon; 100% in the assay with HCC-2998 colon; 91.7% in the assay on KM12 colon.
Turning to `Cc1noc(C)c1CSc1nc2ccccc2n1-c1ccccc1`, the growth is 69.7% in the assay on SR leukemia; 95.8% in the assay on RPMI-8226 leukemia; 102% in the assay with OVCAR-8 ovarian; 89% in the assay on OVCAR-5 ovarian; 69.1% with OVCAR-4 ovarian; 116% with SK-OV-3 ovarian. Besides, the growth was 77% with IGROV1 ovarian; 114% with OVCAR-3 ovarian; 102% in the assay with HS 578T breast; 97.3% in the assay on NCI/ADR-RES ovarian; 87.5% in the assay on BT-549 breast; 100% in the assay on MDA-MB-435 melanoma. Besides, the growth was 94.5% with SW-620 colon; 94.9% in the assay on MCF7 breast; 92.9% with HCT-116 colon; 112% in the assay with HCC-2998 colon; 101% with KM12 colon.
